Measurements taken from the OligoGym collection.

How the values were obtained:
Assay in all cases: pooled miR-30 sensor sort-seq; sequence = guide strand
Conditions in all cases: shRNA
ZNF550 = biological target: ZNF550
ZNF592 = biological target: ZNF592
ZNF583 = biological target: ZNF583
ZNF708 = biological target: ZNF708
ZNF654 = biological target: ZNF654
ZNF674 = biological target: ZNF674
ZNF653 = biological target: ZNF653
ZNF836 = biological target: ZNF836
Further: reference of the scale not given here.

TTTACCTTTCTGCATTTCCAAA
sensor-assay potency score (higher = more potent) (ZNF550): -1.66

TTGTCCTCTGGAAATGTGCAGC
sensor-assay potency score (higher = more potent) (ZNF592): -0.92

TGCTGCATGAGGTACGACCTGC
sensor-assay potency score (higher = more potent) (ZNF550): -0.586

TTGACTAAGATGTACCTCTTGA
sensor-assay potency score (higher = more potent) (ZNF583): 0.141

TTGTTGAAGACCATTTCACAGG
sensor-assay potency score (higher = more potent) (ZNF592): -0.934

TTTTTTACATTCTTTACACTGA
sensor-assay potency score (higher = more potent) (ZNF583): 0.132

TTCTCCAACATCACTTTCCTGT
sensor-assay potency score (higher = more potent) (ZNF583): 0.0692

TTTAGAACTCTCTTTAGTGGGC
sensor-assay potency score (higher = more potent) (ZNF592): 0.465

TATAACTAAGATGTCTTGCTCC
sensor-assay potency score (higher = more potent) (ZNF583): 0.322

TTCGGTAACTTTTCTTTTGTGG
sensor-assay potency score (higher = more potent) (ZNF583): 0.115

ATTCTCTCTAGTCTCCATGGGC
sensor-assay potency score (higher = more potent) (ZNF592): -0.404

TTCTGCACGAACAAGAGTGGGC
sensor-assay potency score (higher = more potent) (ZNF592): -0.174

TAATGTGGTCTTTCTCCGCTTC
sensor-assay potency score (higher = more potent) (ZNF592): -0.0177

TTTGTCACACTGAACTATTTTG
sensor-assay potency score (higher = more potent) (ZNF708): -1.74

TGAGTCTGTCTGAACATCCCAA
sensor-assay potency score (higher = more potent) (ZNF654): -0.147

TTTACTACACTCATAAATGTTC
sensor-assay potency score (higher = more potent) (ZNF674): -0.591

TTCTTGACCACTTTCATCCTTC
sensor-assay potency score (higher = more potent) (ZNF674): 0.42

TATCTTGATCAGAACAGGCATC
sensor-assay potency score (higher = more potent) (ZNF654): -0.711

TTTTACATTCTTGACCACTTTC
sensor-assay potency score (higher = more potent) (ZNF674): -0.602

TTGTACTGCACCTCCGCAGTGT
sensor-assay potency score (higher = more potent) (ZNF653): -0.237

TTCCTCTTGAAGGACTTGCCGC
sensor-assay potency score (higher = more potent) (ZNF653): -0.882

TTACACATGCAAAACTGCCTTT
sensor-assay potency score (higher = more potent) (ZNF654): 0.225

ATGATGGCTGACATGTCGCTGC
sensor-assay potency score (higher = more potent) (ZNF653): -0.928

TTCTCTAACATGACATTCCTAT
sensor-assay potency score (higher = more potent) (ZNF708): -0.111

ATGTCTTATCTTATGTCTCTTT
sensor-assay potency score (higher = more potent) (ZNF708): -1.05

TTGAGCTGCAGCAATTTGCTGC
sensor-assay potency score (higher = more potent) (ZNF654): 0.117

TTTCTAGTAAGAATTATCTTAC
sensor-assay potency score (higher = more potent) (ZNF708): -0.946

TTGATTTGCTAGTAGAAACTGG
sensor-assay potency score (higher = more potent) (ZNF654): 0.3

TTATCTTATGTCTCTTTGCATT
sensor-assay potency score (higher = more potent) (ZNF708): -1.42

TACTGTGATGTCTTCCAGCTTT
sensor-assay potency score (higher = more potent) (ZNF708): -0.106

TACAGAAACAAAGTCTGTGTTG
sensor-assay potency score (higher = more potent) (ZNF674): -0.525

TTCTACATATTTTACATTCTTG
sensor-assay potency score (higher = more potent) (ZNF674): -0.737

TAAAGTTTCCTTCTTGATCTGT
sensor-assay potency score (higher = more potent) (ZNF654): 0.508

TAGCAAGCACAGGTCCTCCTTC
sensor-assay potency score (higher = more potent) (ZNF653): -0.219

TTGATGAGAGTTGACTTCCTAC
sensor-assay potency score (higher = more potent) (ZNF674): -0.0843

TTTGTCACTGTCAGGGTCTGAG
sensor-assay potency score (higher = more potent) (ZNF653): -0.472

TTTTACAGAAACAAAGTCTGTG
sensor-assay potency score (higher = more potent) (ZNF674): 0.624

TACATTCTTGACCACTTTCATC
sensor-assay potency score (higher = more potent) (ZNF674): -1.6

TAGGATTTGAGTCTGTCTGAAC
sensor-assay potency score (higher = more potent) (ZNF654): -1.01

TTGACGTGGTTCTGGAAGCTGC
sensor-assay potency score (higher = more potent) (ZNF653): -0.877

TATCTGCTCGTCAACTTCCCAG
sensor-assay potency score (higher = more potent) (ZNF674): -1.05

TTGGACATTTGTCACATACAAA
sensor-assay potency score (higher = more potent) (ZNF674): -1.79

TTTCTTGTGATTAGTAAGGTTT
sensor-assay potency score (higher = more potent) (ZNF708): -0.453

TTGACCACTTTCATCCTTCAGT
sensor-assay potency score (higher = more potent) (ZNF674): 0.00879

TTCTGAACTAAACTGTCTGTTT
sensor-assay potency score (higher = more potent) (ZNF654): 0.135

TAAATATCCGGACACAACCAAG
sensor-assay potency score (higher = more potent) (ZNF654): -1.3

TTTGCTAGTAGAAACTGGCAGA
sensor-assay potency score (higher = more potent) (ZNF654): -0.0895

ATAAATAGAACTTCTTGCCACA
sensor-assay potency score (higher = more potent) (ZNF653): -0.586

TTGTCGCACATTTAAATCGGTT
sensor-assay potency score (higher = more potent) (ZNF654): -1.07

TTTACAGAAACAAAGTCTGTGT
sensor-assay potency score (higher = more potent) (ZNF674): -0.0841

TGAAGTTGTACTGCACCTCCGC
sensor-assay potency score (higher = more potent) (ZNF653): -0.192

TTCTTCCTCTTGAAGGACTTGC
sensor-assay potency score (higher = more potent) (ZNF653): -0.65

TTCTTGTGGTACAACACTGGGC
sensor-assay potency score (higher = more potent) (ZNF654): -0.302

TTTTGTCTGAAGATCTTGCCAC
sensor-assay potency score (higher = more potent) (ZNF836): 0.166
